A selection: hits, their analogues and other compounds. The true share with any hit is near 2.4%.
AmpC inh no det = AmpC beta-lactamase inhibition, detergent-free assay; P00811; 1.8% of 71,000 active; AmpC nitrocefin hydrolysis, absorbance 480 nm, no detergent; Potency, µM (series often up to 28.7 µM), inactives show at the top dose activity change, negative = inhibition; AID 585; also: % of control where 0% means no effect
Target sequence (P00811 whole entry, looked up): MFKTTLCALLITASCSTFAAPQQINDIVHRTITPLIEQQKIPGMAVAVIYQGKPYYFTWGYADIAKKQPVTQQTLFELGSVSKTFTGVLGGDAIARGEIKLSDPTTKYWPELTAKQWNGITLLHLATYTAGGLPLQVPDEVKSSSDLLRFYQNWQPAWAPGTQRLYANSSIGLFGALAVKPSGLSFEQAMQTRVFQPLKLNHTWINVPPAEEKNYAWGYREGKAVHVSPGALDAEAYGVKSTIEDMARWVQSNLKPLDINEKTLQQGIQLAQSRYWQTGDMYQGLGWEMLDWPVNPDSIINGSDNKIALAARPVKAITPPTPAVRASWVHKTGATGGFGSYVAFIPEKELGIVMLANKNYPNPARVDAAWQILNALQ
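Enzyme, pH 7.0 phosphate. Compound titrations were pre-incubated with AmpC for 15 min at room temperature before nitrocefin (stock 800 uM) addition; product formation was recorded at 480 nm every 20 s for 4 min.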
AmpC det inh = inhibitors of E. coli AmpC beta-lactamase with detergent; 0.09% of 71,000 active; purified AmpC, nitrocefin hydrolysis with detergent; AID 584; P00811; Potency, µM (highest dose often 28.7 µM), for inactives: at the top dose activity change, negative = inhibition; active = well fitted curve in the direction sought with a large enough effect; inconclusive = small, poorly fitted or top-dose-only effect; also: % is scaled to controls: 0 for no effect and ±100 for the full control effect
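E. coli AmpC (5.3 nM) in 20 mM phosphate pH 7.0 with 0.01% Triton X-100, preincubated 15 min RT with compound; nitrocefin (2 uL of 800 uM stock) hydrolysis followed by 480 nm absorbance every 20 s over 4 min.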
Prx2 Sm inh = Schistosoma mansoni Prx2 inhibition | Potency, µM | S. mansoni Prx2 activity coupled to TGR/GSH (TGR is thioredoxin glutathione reductase), NADPH fluorescence loss, qHTS | 0.07% of 65,000 active | AID 448
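Coupled assay in which S. mansoni TGR passes NADPH reducing equivalents via glutathione to Prx2, which reduces H2O2. Compounds were preincubated 15 min at room temperature with 25 nM TGR/50 nM Prx2 mix. Kinetic NADPH fluorescence loss (ex 365/em 450 nm) was monitored.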
Anthrax LT inh = blocks cellular internalization of anthrax lethal toxin. Cells, anthrax lethal toxin internalization, FRET ratio (460/530). Potency, µM (titrated, usually from 40 µM), for the others: top-dose activity change, negative = inhibition, actives largely listed as inhibitors. 0.67% of 70,000 active. AID 912; also: % is scaled to controls: 0 for no effect and ±100 for the full control effect; nearly all actives have a fitted effect of over 50% in size
Starred values were filed as active, the others as inactive; ? = inconclusive; nt = not tested or not shown; ! = not active in a repeat; [ ] = another dose, or the depositor's remark. Unless noted, calls follow the shape of the full dose curve. Potency is read from the fitted curve at half-maximal effect.

SMILES	AmpC inh no det	AmpC det inh	Prx2 Sm inh	Anthrax LT inh
COc1ccccc1S(=O)(=O)Cc1ccc(C(=O)NCCN(C)C)o1	-2%	5%	>57	-13%
COc1cccc(CNC(=O)Nc2cccs2)c1	13µM*	-1%	>57	?
CC(C)CN(CC(C)C)c1nnc(N)s1	4µM*[single pt active]	26%	>57	0%
CCOC(=O)N1CCN(C(=O)c2cccc(NC3=NC4CS(=O)(=O)CC4S3)c2)CC1 (stereo not drawn)	-3%	-3%	>57	0%
O=C(NCCc1c[nH]c2ccccc12)c1ccc(S(=O)(=O)NCc2ccco2)cc1	16µM*	-4%	>57	-28%
COc1ccc(CCN2C(=O)CCC2(C)C(=O)NCc2cccnc2)cc1OC (stereo not drawn)	-3%	-2%	>57	-2%
CCn1c(=O)c2cc(C(=O)Nc3cc(C)on3)sc2c2ccccc21	4µM*[single pt active]	15%	>57	-8%
CC[N+](CC)(CC)CCOc1cccc(OCC[N+](CC)(CC)CC)c1OCC[N+](CC)(CC)CC	13µM*!	-5%[12.8 µM]	?	-4%[3.58 µM]
CCOC(=O)C1=C(C)N=c2s/c(=C\c3cccn3C)c(=O)n2C1c1cccc(OC)c1OC (stereo not drawn)	33%	10%	nt	?
COc1ccc(NC(=O)CN(C)S(=O)(=O)c2cccc3cccnc23)cc1	-4%	13%	>57	7%
CC1(C)CC[C@]2(C(=O)O)CC[C@]3(C)C(=CC[C@@H]4[C@@]5(C)CC[C@H](O)C(C)(C)[C@@H]5CC[C@@]43C)[C@@H]2C1	-13%	0%	>57	?
CCN(CC)c1ccc(NC(=O)C2CCCN(S(=O)(=O)c3cccnc3)C2)c(C)c1 (stereo not drawn)	4µM*[single pt active]	16%	>57	-13%
CCOC(=O)CSc1nnc(N)s1	-11%	2%	>57	?
COC(=O)c1cc2sccc2n1CC(=O)N1CCCc2ccccc21	15%	-6%	>57	10µM*
O=C(NCc1ccc2c(c1)OCO2)c1cccc(C(=O)NCc2ccc3c(c2)OCO3)c1	?	0%	nt	?
CCOC(=O)C1CCCN(c2c(NCCCN3CCCC(C)C3)c(=O)c2=O)C1 (stereo not drawn)	4µM*[single pt active]	14%	>57	-21%
CC(NC(=O)c1noc2c1CCCCC2)c1ccccc1 (stereo not drawn)	4µM*[single pt active]	11%	>57	9%
O=C(NCCN1CCOCC1)N1CCOCC1	-17%	1%	>57	-1%
CCOC(=O)N1CCN(CC(=O)Nc2cc3c(cc2C(C)=O)OCO3)CC1	7%	0%	>57	9%
Oc1c(Cl)cc(Cl)cc1Sc1cc(Cl)cc(Cl)c1O	?	6%	nt	3.2µM*
Cc1ccc2c(c1)NC(=O)C(CC(=O)NC1CCCCC1C)O2 (stereo not drawn)	4µM*[single pt active]	13%	>57	-5%
O=C(O)c1cc[c]([Hg][Cl])cc1	-10%	-8%	0.44*	?
CCOC(=O)N1CCC(Nc2c(NCCN3CCN(Cc4ccccc4)CC3)c(=O)c2=O)CC1	3%	0%	>57	-7%
Cn1cccc1C(=O)Nc1nc(-c2ccccn2)cs1	-11%	-2%	>57	-18%
Cc1ccc(S(=O)(=O)N2CCCC2C(=O)Nc2ccc(O)cc2)cc1 (stereo not drawn)	-7%	12%	>57	-1%
SMILES	AmpC inh no det	AmpC det inh	Prx2 Sm inh	Anthrax LT inh
CCCCN(C)CCCNC(=O)CC1Oc2ccccc2NC1=O (stereo not drawn)	4µM*[single pt active]	13%	>57	1%
CCC(C)C(=O)Nc1nc2c(s1)C(=O)CC(C)(C)C2 (stereo not drawn)	4µM*[single pt active]	11%	>57	9%
O=C1c2ccccc2C(O)N1c1cccnc1 (stereo not drawn)	4µM*[single pt active]	14%	>57	-7%
COc1cccc(-c2cc(C(=O)Nn3cnnc3)c3ccccc3n2)c1	-9%	12%	>57	-5%
Cc1nc2ccc(S(=O)(=O)NC(C(=O)NC3CCCC3)C(C)C)cc2s1 (stereo not drawn)	4µM*[single pt active]	7%	>57	5%
CN1C[C@@H](C(=O)N[C@]2(C)O[C@]3(O)[C@H]4CCCN4C(=O)[C@H](Cc4ccccc4)N3C2=O)C[C@H]2c3cccc4[nH]cc(c34)C[C@@H]21	147%	-6%	>57	13%
O=c1cc(N2CCc3ccccc3C2)[nH]c(=O)n1-c1ccc(Br)cc1	16µM*[single pt active]	-4%	>57	8%
CCCCN(CC)CCCNC(=O)c1cc2c(=O)n(C)c3ccccc3c2n1C	21%	14%	>57	4µM*
O=C(Nc1ccccc1)C1=C(O)CC(c2ccoc2)CC1=Nc1ccccc1 (stereo not drawn)	-14%	-2%	nt	?
CCC(C)[C@@H](NC(=O)OC(C)(C)C)c1nnc(S(=O)(=O)Cc2cccc(C)c2)o1 (stereo partly drawn)	7.9µM*	4µM*	>57	?
CCOc1ccccc1/C=C(\C#N)C(N)=O	1%[5.75 µM]	5%[5.75 µM]	>57	1%[8 µM]
Cc1cnc(CNc2nc(-c3ccc(C(=O)N(C)C)cc3)nc3ccccc23)cn1	65%	9%	>57	9%
O=C(Cn1cnc2sc(-c3ccccc3)cc2c1=O)NCc1ccco1	5µM*	18%	>57	-26%
Clc1ccc(-n2nnnc2SCc2c(-c3ccccc3)nc3sccn23)cc1	13µM*	-2%	>57	-10%
COc1ccc(S(=O)(=O)N2CCCC(C(=O)Nc3cccnc3)C2)cc1Cl (stereo not drawn)	41%	10%	>57	-10%
COC(=O)NC(CC(C)=O)c1cccs1 (stereo not drawn)	nt	nt	nt	-15%[8 µM]
O=S(c1ccccc1)c1ccc2nnnn2n1 (stereo not drawn)	-1%	-1%	>57	nt
CCOc1ccc(N(CC(=O)N2CC=C(c3ccccc3)CC2)S(=O)(=O)c2c(C)noc2C)cc1	4µM*[single pt active]	11%	>57	?
CCN1CCCC1CNC(=O)C1CCN(Cc2nc(-c3cccc(Br)c3)oc2C)CC1 (stereo not drawn)	50%	-4%	>57	6.3µM*
O=C(O)CCc1ccc(-c2ccccc2)[nH]1	-5%[5.75 µM]	-9%[5.75 µM]	>57	6%[8 µM]
CCc1ccc(CCN2CCCCC2)nc1	-1%[5.75 µM]	-2%[5.75 µM]	>57	-3%[8 µM]
CC1(C)Oc2cc3c(cc2O1)OC(C)(C)O3	nt	nt	nt	-12%[8 µM]
CCc1ccc(N2CSC3=C(C#N)C(c4cccs4)CC(=O)N3C2)cc1 (stereo not drawn)	-13%	-6%	>57	-29%
CO/N=C(/C(=O)N[C@@H]1C(=O)N2C(C(=O)O)=C(COC(N)=O)CS[C@H]12)c1ccco1	0.01µM*	0.025µM*	nt	-6%
O=C(c1ccc(NC2=NC3CS(=O)(=O)CC3S2)cc1)N1CCN(C(=O)c2ccco2)CC1 (stereo not drawn)	4µM*[single pt active]	12%	>57	-5%
O=C(c1ccc(-c2ccccc2)cc1)N1CCN(c2nc3ccccc3o2)CC1	4µM*[single pt active]	8%	>57	-9%
Cc1ccc2nc(SCC(=O)NCc3ccco3)c(C#N)cc2c1	16µM*[single pt active]	9%	>57	-13%

Source: PubChem BioAssay (National Center for Advancing Translational Sciences (NCATS))
